TbREL1 inh: TbREL1 RNA ligase inhibitors, primary screen, biochemical, FRET fluorescence | AID 1117264, 2014 | RNA-editing ligase 1, mitochondrial (Trypanosoma brucei brucei), P86926 | TbREL1 RNA ligation | 89,000 compounds, 0.49% hits | inhibition, % at 9.66 µM;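 active = inhibition above the mean inhibition across all screened compounds plus 3 SD, cut at about 11% in these data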;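 note: 0% = plate median of test wells and 100% = NSC42067 control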
Target sequence (P86926 whole entry, looked up): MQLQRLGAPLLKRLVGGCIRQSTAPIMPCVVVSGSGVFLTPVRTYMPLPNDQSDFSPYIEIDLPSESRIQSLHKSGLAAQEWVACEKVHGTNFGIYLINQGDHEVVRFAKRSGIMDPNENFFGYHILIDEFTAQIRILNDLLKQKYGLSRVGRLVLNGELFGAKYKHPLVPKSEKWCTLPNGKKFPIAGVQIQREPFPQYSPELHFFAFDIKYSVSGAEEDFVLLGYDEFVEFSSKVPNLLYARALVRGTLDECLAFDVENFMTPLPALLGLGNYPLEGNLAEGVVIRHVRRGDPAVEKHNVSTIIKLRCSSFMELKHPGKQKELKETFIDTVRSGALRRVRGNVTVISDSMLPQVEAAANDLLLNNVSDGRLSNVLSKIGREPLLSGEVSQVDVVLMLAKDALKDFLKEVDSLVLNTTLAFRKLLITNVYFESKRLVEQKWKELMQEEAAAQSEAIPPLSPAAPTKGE
TbREL1 confirm: TbREL1 RNA ligase inhibitors, confirmation, biochemical, FRET fluorescence, triplicate; shares compounds with TbREL1 inh; inhibition, % at 9.66 µM; AID 1117282, 2014; 390 compounds, 37% hits; TbREL1 RNA ligation;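 active = mean inhibition across replicates above a set limit taken from the earlier primary screen, cut at about 11% in these data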;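 note: 0% = REL1 with substrate and DMSO and 100% = REL1 plus control inhibitor NSC42067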
The depositor's hits bear a star. Only a selection was taken, and hits are over-represented in it overall.

SMILES	TbREL1 inh	others
O=C(NNC(=O)c1cc2ccccc2[nH]1)OCc1ccccc1	1.3
CC(C)CN(CC(C)C)C(=O)c1ccc2c(c1)NC(=O)C(C)(C)O2	-3.4
CCCNC(=O)c1ccc2nc(-c3ccccc3)c(-c3ccccc3)nc2c1	-1.3
COc1ccc(C2C(C(=O)NCc3ccccn3)c3cc(OC)c(OC)cc3C(=O)N2C)cc1 (stereo unspecified)	-0.6
CCOC(=O)c1c(C)n(C)c2ccc(OCC(N)=O)cc12	6.0
O=C(N/N=C/c1sc(N2CCOCC2)nc1-c1ccccc1)c1ccccc1O	2.5
COc1c(C)cc(C(=O)C2CCCN(C(=O)CCc3scnc3C)C2)cc1C (stereo unspecified)	-6.6
CC(C)=CCSc1nnc(CCNC(=O)OC(C)(C)C)o1	-2.9
Oc1ccccc1/C=N/Nc1cc(N2CCCC2)nc(N2CCCC2)n1	19.4*	TbREL1 confirm=38.0*
CCOC(=O)C1=CCN(S(=O)(=O)c2ccccc2C)C1c1ccc(C)cc1 (stereo unspecified)	3.1
Cc1ccc(C)c(NC(=O)CN(C)C(=O)Cc2ccccc2)c1	-1.1
Cc1nn(-c2ccc(F)cc2F)c2c1-c1nc(N3CCCC3)ncc1CC2	-3.6
COC(=O)C(CC(=O)c1ccccc1)CC(=O)c1ccccc1	2.4
CCOc1ccc(CCNC(=O)c2cc3ccsc3n2C)cc1OCC	1.4
O=C(Nc1ccc(F)cc1)Nc1ccc(Oc2ncnc3cc(Cl)ccc23)nc1	-2.0
O=C(COC(=O)CC1CC2CCC1C2)Nc1ccc(Cl)c(S(=O)(=O)N2CCOCC2)c1 (stereo unspecified)	1.0
COC(=O)c1cnc(SC)nc1C	-0.3
Cc1ccc(S(=O)(=O)N2CCN(CC(=O)NC(C)c3ccccc3)CC2)cc1 (stereo unspecified)	1.6
Cc1occc1C(=O)N/N=C/c1ccc[nH]1	-0.4
C=CCN=C1NC(c2ccccc2C(F)(F)F)C(C(=O)OC)=C(C)N1Cc1ccc(C(F)(F)F)cc1 (stereo unspecified)	14.3*	TbREL1 confirm=18.2*
COC(=O)C1=C(C)N(Cc2ccccc2C(F)(F)F)C(=NCc2ccc(OC)cc2)NC1c1ccccc1 (stereo unspecified)	13.4*	TbREL1 confirm=16.2*
CC(=O)CCc1ccc(OCCCCN2CCC(Cc3ccccc3)CC2)cc1	1.1
CN1CCN(C(=O)C23CC4CC(CC(C4)C2)C3)CC1	-1.7
CCc1ccc(CNCc2cccnc2)cc1	0.6
COC(=O)C1=C(C)N(Cc2ccccc2)C(=NCCc2c[nH]c3ccccc23)N[C@H]1c1cccc(F)c1	3.7
SMILES	TbREL1 inh	others
Cc1ccc(C)c(NC(=O)CN(C)C(=O)c2ccc3c(=O)n4c(nc3c2)CCC4)c1	0.3
O=C(COC(=O)C1=COCCO1)Nc1ccc(Br)cc1Br	-0.5
CCOc1ccc(NC(=O)CN(C)CC(=O)Nc2ccc(F)c(F)c2F)cc1OCC	0.3
O=C1C2C3C=CC(C4CC34)C2C(=O)N1/N=C/c1ccc([N+](=O)[O-])o1 (stereo unspecified)	-1.3
CCN=C1NC(c2ccccc2C(F)(F)F)C(C(=O)OC)=C(C)N1C (stereo unspecified)	-3.5
COc1ccc2nc(C)cc(Nc3ccccc3O)c2c1	1.6
O=C(NCC(c1cccs1)N1CCOCC1)c1ccc(Cl)nc1 (stereo unspecified)	4.5
O=C(CNS(=O)(=O)c1ccccc1)NCc1ccco1	0.5
Cc1cccc(N2CC(C(=O)Nc3nccs3)CC2=O)c1C (stereo unspecified)	2.4
Cc1c(P(=S)(c2ccccc2)c2ccccc2)[n+]2ccccc2n1C/C=C/c1ccccc1	14.3*	TbREL1 confirm=21.9*
COc1ccc(C(=O)O)cc1S(=O)(=O)N(C)CCc1ccccn1	-0.6
Cc1ccccc1CN1CCCCC(NC(=O)c2ccc3ccccc3c2)C1=O (stereo unspecified)	9.2
Cc1ccc(C(C)C)c(OCCNCCc2ccccc2)c1	13.2*	TbREL1 confirm=15.2*
COC(=O)C1=C(C)N(Cc2ccccc2C(F)(F)F)C(=NCc2cccc(C(F)(F)F)c2)NC1c1ccc(C(F)(F)F)cc1 (stereo unspecified)	17.9*	TbREL1 confirm=19.8*
C/C=C1\COC(C(=O)NCc2cccc(OC)c2OC)(C(F)(F)F)C=C1C=C1CCCCC1 (stereo unspecified)	0.6
O=C(CCCN1C(=O)/C(=C\c2ccccc2)SC1=S)Nc1ccc(O)cc1	-1.3
O=c1c(-c2ccc3c(c2)OCCO3)coc2cc(OC3OC(CO)C(O)C(O)C3O)ccc12 (stereo unspecified)	4.2
COCCNC(=O)C(c1ccc(C)o1)N(Cc1ccc(F)cc1)C(=O)Cn1nnc2ccccc21 (stereo unspecified)	-3.8
COc1cc(OC)cc(-c2nc(SCC(=O)Nc3ccccc3F)n[nH]2)c1	4.4
C=CCN1C(=O)[C@H](CC(=O)NCCc2ccccc2OC)[C@@]2(C(=O)OCC)CCCC=C12	-2.9
Cc1ccc(S(C)=O)cc1-n1c(=O)n(Cc2ccccc2)c(=O)c2[nH]cnc21 (stereo unspecified)	-0.7
COc1ccc(-c2cc(-c3ccccc3)nc(SCC(=O)Nc3nccs3)c2C#N)cc1	-0.6
CCOc1ccc(NC(=O)COC(=O)CCCc2c[nH]c3ccccc23)cc1	-2.5
Cc1nnc(N=c2ssnc2Cl)o1	13.4*	TbREL1 confirm=19.5*
CCC(=O)c1ccccc1OCCCN1CCC(Cc2ccccc2)CC1	11.3*	TbREL1 confirm=11.4*
SMILES	TbREL1 inh	others
c1ccc(-c2cnc(SCCN3CCOCC3)n2CC2CCCO2)cc1 (stereo unspecified)	15.2*	TbREL1 confirm=-0.9
CCOc1ccc(-n2c(SCC(=O)c3ccc4ccccc4c3)nnc2-c2ccc(OC)cc2)cc1	5.9
C[C@@H]1O[C@@H](Oc2c(-c3cc(O)c(O)c(O)c3)oc3cc(O)cc(O)c3c2=O)[C@H](O)[C@H](O)[C@H]1O	53.9*	TbREL1 confirm=35.6*
Cc1ccccc1CN1CCCCC(NC(=O)c2ccccc2C)C1=O (stereo unspecified)	-1.0
CN1CC(O)([C@H](Cc2ccccc2)NC(=O)OC(C)(C)C)OCC1C(=O)NCc1cccc2ccccc12 (stereo partly specified)	11.1*	TbREL1 confirm=-3.2
Clc1ccc(CN=C(Nc2ccccc2)NC2CCCCC2)cc1	12.6*	TbREL1 confirm=15.4*
COc1ccc(OC)c(NC(=O)CSc2nnc(Cn3c(=O)sc4ccccc43)n2C)c1	1.1
COc1ccccc1CN1CC(C(=O)N(CCO)Cc2cccs2)CCC1=O (stereo unspecified)	6.4
COC(=O)C1=C(C)N(Cc2cccc(C(F)(F)F)c2)C(=NCc2ccc(OC)cc2)NC1c1ccccc1C(F)(F)F (stereo unspecified)	12.0*	TbREL1 confirm=23.4*
